In the library only some 1.4% were active in any assay of this set; here they are far more common.
SKBR3 24h inh = SK-BR-3 proliferation inhibitors; SK-BR-3 viability, CellTiter-Glo ATP luminescence, 24 h; stronger effect = lower value; viability, % at 10 µM; 0.47% of 41,000 active;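 active = viability at or below the median of all test compounds minus 3 SD, in both replicates if run twice, cut at about 45% in these data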;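 note: 100% = median untreated cell wells and 0% = median positive control drug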
JNK3 blocker = blocks human JNK3 kinase activity | P53779 | purified JNK3 kinase activity, HTS | inhibition, % at 8 µM | 0.61% of 60,000 active | AID 746; in the data active = inhibition above about 17%;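 note: 0% = DMSO and 100% = reference inhibitor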
HER2 expr 66K = inhibitors of human Her2 kinase expression | P04626 | SKBR-3 HER2 protein level, AlphaScreen, 18-24 h; stronger effect = lower value | HER2 level % of control, % at 10 µM | 0.69% of 65,000 active | AID 645;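 active = HER2 level under 5% of the carrier-only control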;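 note: 100% = DMSO carrier and 0% = 500 nM PU-H71 HSP90 inhibitor; lower value means stronger loss of Her2 protein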
Target sequence (P04626 whole entry, looked up): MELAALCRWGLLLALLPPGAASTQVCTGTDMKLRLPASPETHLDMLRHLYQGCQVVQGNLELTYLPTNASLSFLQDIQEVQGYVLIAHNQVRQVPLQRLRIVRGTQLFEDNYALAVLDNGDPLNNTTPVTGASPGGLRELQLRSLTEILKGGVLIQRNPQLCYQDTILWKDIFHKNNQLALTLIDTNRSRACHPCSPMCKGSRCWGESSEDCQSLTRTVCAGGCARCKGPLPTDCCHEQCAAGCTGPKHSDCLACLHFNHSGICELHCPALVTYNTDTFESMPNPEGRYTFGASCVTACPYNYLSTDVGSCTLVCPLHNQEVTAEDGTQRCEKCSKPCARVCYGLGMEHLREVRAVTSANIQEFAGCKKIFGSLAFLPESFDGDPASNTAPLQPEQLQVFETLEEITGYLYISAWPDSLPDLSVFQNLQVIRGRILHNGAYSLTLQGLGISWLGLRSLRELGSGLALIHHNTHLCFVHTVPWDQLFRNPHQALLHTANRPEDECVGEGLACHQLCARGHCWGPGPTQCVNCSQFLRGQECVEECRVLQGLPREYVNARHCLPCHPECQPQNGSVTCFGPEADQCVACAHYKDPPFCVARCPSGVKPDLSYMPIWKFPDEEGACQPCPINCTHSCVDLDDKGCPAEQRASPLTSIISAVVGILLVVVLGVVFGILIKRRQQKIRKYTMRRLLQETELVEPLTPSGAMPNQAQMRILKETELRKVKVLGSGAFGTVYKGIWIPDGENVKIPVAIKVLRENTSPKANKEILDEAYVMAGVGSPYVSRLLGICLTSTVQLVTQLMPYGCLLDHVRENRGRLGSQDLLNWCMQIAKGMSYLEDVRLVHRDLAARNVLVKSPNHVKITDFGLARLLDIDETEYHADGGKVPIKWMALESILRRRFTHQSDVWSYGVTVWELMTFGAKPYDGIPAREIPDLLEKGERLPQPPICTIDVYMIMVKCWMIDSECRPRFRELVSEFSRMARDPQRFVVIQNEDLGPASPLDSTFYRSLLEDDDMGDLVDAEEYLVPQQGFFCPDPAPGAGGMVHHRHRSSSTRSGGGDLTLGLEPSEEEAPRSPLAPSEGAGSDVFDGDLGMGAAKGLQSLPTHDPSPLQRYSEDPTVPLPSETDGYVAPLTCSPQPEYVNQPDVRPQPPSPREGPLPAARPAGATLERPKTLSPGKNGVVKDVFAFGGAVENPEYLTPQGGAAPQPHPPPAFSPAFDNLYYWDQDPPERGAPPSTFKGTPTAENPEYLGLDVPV
mHtt clearance = mutant huntingtin protein clearance; AID 853; inhibition, % at 1.5 µM; HeLa Exon1htt(103Q)mCFP, aggregate imaging; zero = plate's median compound well; 0.42% of 47,000 active;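 active = inhibition of aggregate fluorescence above about 70%, also judged a hit by eye on the cell image, limit read from the data, passing the limit was not always enough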;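 note: cells exposed to compound for three days before fixation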
ROCK2 blocker = blocks human Rho kinase 2 activity; O75116; purified ROCK2, Kinase-Glo ATP depletion luminescence; inhibition, % at 6 µM; 0.35% of 60,000 active; AID 604;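 active = inhibition above the screen-wide mean inhibition plus 3 SD, cut at about 18% in these data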;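 note: plate controls were DMSO wells for no effect and Y-27632 control wells after no-enzyme background subtraction for full effect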
PKA inh = inhibitors of human protein kinase A; inhibition, % at 6 µM; PKA Kemptide phosphorylation, Kinase-Glo ATP luminescence; 0.1% of 65,000 active;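 active = inhibition above the screen-wide mean inhibition plus 3 SD, cut at about 21% in these data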
Active calls of the source: *.

Results for O=C(NCC(c1cccs1)N1CCOCC1)c1ccc(Cl)s1 (configuration not stated) ?
JNK3 blocker: -7; HER2 expr 66K: 60; ROCK2 blocker: 1; PKA inh: 0

What do the screens show for `CC1CCCCC1NC(=O)c1cn(C)c2ccc(S(=O)(=O)N3CCCC3)cc2c1=O` (configuration not stated)?
SKBR3 24h inh: 43*; JNK3 blocker: -9; HER2 expr 66K: 99; ROCK2 blocker: -11; PKA inh: -10

Results for Clc1ncnc2scc(-c3ccccc3)c12 ?
mHtt clearance: -15

What do the screens show for `COc1cc(NC(=O)c2ccc(COc3ccccc3Br)o2)cc(OC)c1OC`?
SKBR3 24h inh: 106; JNK3 blocker: 20*; HER2 expr 66K: 79; mHtt clearance: 31; ROCK2 blocker: 1; PKA inh: -1

How did NC(=O)c1oc2ccccc2c1NC(=O)c1ccc(F)cc1 do in these assays?
JNK3 blocker: 26*; HER2 expr 66K: 64; mHtt clearance: 15; ROCK2 blocker: 4; PKA inh: 2

Results for CC1(C)CCCC2=C1CC1C(=O)N(Cc3cccnc3)C(=O)C1C2 (configuration not stated) ?
SKBR3 24h inh: 110; JNK3 blocker: 0; HER2 expr 66K: -22*; mHtt clearance: 4; ROCK2 blocker: 0; PKA inh: -2

Results for Nc1nc(-c2cccs2)c(NC(=O)c2ccccc2)s1 ?
JNK3 blocker: -8; HER2 expr 66K: -11*; ROCK2 blocker: 0; PKA inh: 0

How did COc1cccc(-c2nc(CS(=O)CC(=O)NCc3ccccc3)c(C)o2)c1 (configuration not stated) do in these assays?
JNK3 blocker: 3; HER2 expr 66K: 69; ROCK2 blocker: 3; PKA inh: 16

Results for CCOC(=O)C(CC)Sc1nnc(COc2ccc(C)cc2)n1-c1ccccc1 (configuration not stated) ?
mHtt clearance: 56

How did CCN1CCCC1CNC(=O)C1CCN(Cc2nc(-c3cccc(Br)c3)oc2C)CC1 (configuration not stated) do in these assays?
JNK3 blocker: -2; HER2 expr 66K: 110; ROCK2 blocker: -6; PKA inh: -2

Results for CCC1C(=O)N=C(SCC(=O)Nc2ccc(C(=O)OC)cc2)NC1=O (configuration not stated) ?
SKBR3 24h inh: 44*; JNK3 blocker: 4; HER2 expr 66K: 85; ROCK2 blocker: -1; PKA inh: -1

Results for CCOc1ccccc1NC(=O)COc1cccc(-n2cnnn2)c1 ?
SKBR3 24h inh: 88; JNK3 blocker: 23*; HER2 expr 66K: 91; mHtt clearance: 53; ROCK2 blocker: 2; PKA inh: 4

What do the screens show for `COc1ccc(OC)c(C(=O)CSc2nnc(-c3cccnc3)n2C)c1`?
JNK3 blocker: -6; HER2 expr 66K: 99; mHtt clearance: 22; ROCK2 blocker: 12; PKA inh: 13

What do the screens show for `NC(=O)C1(N2CCCCC2)CCN(C(=O)CSc2nc(C(F)(F)F)cc(=O)[nH]2)CC1`?
SKBR3 24h inh: 93; JNK3 blocker: 0; HER2 expr 66K: 87; mHtt clearance: -25; ROCK2 blocker: 7; PKA inh: 6

Results for CCCSC1=N/C(=C\C=C\c2ccco2)C(=O)S1 ?
JNK3 blocker: 5; HER2 expr 66K: -3.4*; ROCK2 blocker: 4; PKA inh: 2

Results for Cc1ccc2[nH]c3c(c2c1)CCc1cn[nH]c1-3 ?
SKBR3 24h inh: 113; JNK3 blocker: 43*; HER2 expr 66K: 37; mHtt clearance: 48; ROCK2 blocker: 8; PKA inh: 0

What do the screens show for `CCOC(=O)Cn1c(=O)oc2cc(S(=O)(=O)N3CCc4ccccc43)ccc21`?
JNK3 blocker: -11; HER2 expr 66K: 21; mHtt clearance: inconclusive; ROCK2 blocker: -1; PKA inh: 7

What do the screens show for `CCOC(=O)c1ccc(NC(=O)CC2C(=O)N(c3ccc(F)cc3)C(=O)N2CCC(C)C)cc1` (configuration not stated)?
mHtt clearance: -40

What do the screens show for `COc1cccc2c(=O)c(C/C=C(/C)Cl)c(C)[nH]c12`?
SKBR3 24h inh: 89; JNK3 blocker: 18*; HER2 expr 66K: 86; ROCK2 blocker: 0; PKA inh: 7

Results for CC1(C)CC(=O)c2cnc(N3CCc4ccccc4C3)nc2C1 ?
SKBR3 24h inh: 86; JNK3 blocker: -3; HER2 expr 66K: 95; mHtt clearance: 0; ROCK2 blocker: 2; PKA inh: 6
